Results reported in the supplement of paper PMC9950053.
Counter-ions that a name gives are not always drawn.

Test system: Danio rerio larvae (5 dpf)
Assay: habituation (activity change first vs second 5 min of 1-s interval sound, period 17) minus DMSO control (percentage points); higher = larger habituation measure than DMSO larvae
Conditions: 10 µM; exposure time: 3 h pre-incubation + 3 h imaging
Summary of the method: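 Zebrafish larvae (wild-type, 5 dpf) were imaged every 6 s at 28.5 °C and tracked with Z-LaP Tracker after 3 h of compound exposure at 10 µM final, which continued for the 3 h of imaging. Only detections of at least 0.5 probability were kept, and larvae moving under 1% of the time were dropped. Behavioural measures are reported as the group mean minus the control mean in percentage points. Group size was 48 and control size was 844.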

| Compound | habituation |
| --- | --- |
| CCCc1nc(C(C)(C)O)c(C(=O)O)n1Cc1ccc(-c2ccccc2-c2nnn[nH]2)cc1 [Olmesartan] | 2.6 |
| Nc1cccc2c1CN(C1CCC(=O)NC1=O)C2=O (stereo not given) [Lenalidomide] | -0.218 |
| CS(=O)(=O)CCNCc1ccc(-c2ccc3ncnc(Nc4ccc(OCc5cccc(F)c5)c(Cl)c4)c3c2)o1 [Lapatinib] | -1.33 |
| CNC(=O)c1ccccc1Sc1ccc2c(/C=C/c3ccccn3)n[nH]c2c1 [Axitinib] | 0.305 |
| Cc1cc(C2CCCCC2)n(O)c(=O)c1 [Ciclopirox] | -2.51 |
| CN(C)CCC[C@@]1(c2ccc(F)cc2)OCc2cc(C#N)ccc21 [Escitalopram oxalate] | -6.32 |

Test system: Danio rerio larvae (5 dpf)
Assay: combined optomotor response (time in upper well half, down vs up moving lines, periods 7-14) minus DMSO control (percentage points); higher = stronger optomotor response than DMSO larvae
Conditions: 10 µM; exposure time: 3 h pre-incubation + 3 h imaging

| Compound | combined optomotor response |
| --- | --- |
| Cc1ccccc1C(=O)Nc1ccc(C(=O)N2CCCC(O)c3cc(Cl)ccc32)c(C)c1 (stereo not given) [Tolvaptan] | 4.13 |
| CC(C)Nc1cccnc1N1CCN(C(=O)c2cc3cc(NS(C)(=O)=O)ccc3[nH]2)CC1 [Delavirdine mesylate] | -0.694 |
| CC(=O)S[C@@H]1CC2=CC(=O)CC[C@]2(C)[C@H]2CC[C@@]3(C)[C@@H](CC[C@@]34CCC(=O)O4)[C@H]12 [Spironolactone] | 0.523 |
| CCCCCCCCc1ccc(CCC(N)(CO)CO)cc1 | -4.85 |
| COc1cc2nc(N3CCN(C(=O)C4COc5ccccc5O4)CC3)nc(N)c2cc1OC (stereo not given) [Doxazosin mesylate] | -3.96 |
| C[C@]12CCC(=O)C=C1CC[C@@H]1[C@@H]2[C@@H](O)C[C@@]2(C)[C@H]1CC[C@]2(O)C(=O)CO [Hydrocortisone] | 4.58 |
| NS(=O)(=O)Cc1noc2ccccc12 [Zonisamide] | 7 |
| O=C1CCc2cc(OCCCCc3nnnn3C3CCCCC3)ccc2N1 [Cilostazol] | 5.41 |
| CC(CCc1ccc(O)cc1)NCCc1ccc(O)c(O)c1 (stereo not given) [Dobutamine hydrochloride] | 1.08 |
| Cc1nnc(C(C)C)n1C1C[C@H]2CC[C@@H](C1)N2CC[C@H](NC(=O)C1CCC(F)(F)CC1)c1ccccc1 (stereo in doubt) [Maraviroc] | 0.791 |
| CC(C)(C#N)c1cc(Cn2cncn2)cc(C(C)(C)C#N)c1 [Anastrozole] | -1.87 |
| CC(C)c1ccc2oc3nc(N)c(C(=O)O)cc3c(=O)c2c1 [Amlexanox] | 4.64 |
| CCCc1nc(C(C)(C)O)c(C(=O)O)n1Cc1ccc(-c2ccccc2-c2nnn[nH]2)cc1 [Olmesartan] | 1.99 |
| Nc1ncn([C@H]2C[C@H](O)[C@@H](CO)O2)c(=O)n1 [Decitabine] | 3.77 |
| CC(=O)O[C@]1(C(C)=O)CC[C@H]2[C@@H]3C=C(C)C4=CC(=O)CC[C@]4(C)[C@H]3CC[C@@]21C [Megestrol Acetate] | -8.35 |
| Cc1cccc(CN2CCN(C(c3ccccc3)c3ccc(Cl)cc3)CC2)c1 (stereo not given) [Meclizine dihydrochloride] | -13.9 |
| Nc1cccc2c1CN(C1CCC(=O)NC1=O)C2=O (stereo not given) [Lenalidomide] | 1.12 |
| C[C@@H](O[C@H]1OCCN(Cc2n[nH]c(=O)[nH]2)[C@H]1c1ccc(F)cc1)c1cc(C(F)(F)F)cc(C(F)(F)F)c1 [Aprepitant] | 4.63 |
| Nc1ncn([C@@H]2O[C@H](CO)[C@@H](O)[C@H]2O)c(=O)n1 [5-Azacytidine] | 3.71 |
| CCCN(CCc1cccs1)[C@H]1CCc2c(O)cccc2C1 [Rotigotine hydrochloride] | -12.7 |
| CCc1ccc(CCOc2ccc(CC3SC(=O)NC3=O)cc2)nc1 (stereo not given) [Pioglitazone hydrochloride] | -1.77 |
| CC(=O)NC[C@H]1CN(c2ccc(N3CCOCC3)c(F)c2)C(=O)O1 [Linezolid] | 6.27 |
| Cc1cccc(C)c1OCC(C)N (stereo not given) [Mexiletine hydrochloride] | 2.6 |
| OCCN(CCO)c1nc(N2CCCCC2)c2nc(N(CCO)CCO)nc(N3CCCCC3)c2n1 [Dipyridamole] | -1.19 |
| CCCN(CCC)S(=O)(=O)c1ccc(C(=O)O)cc1 [Probenecid] | 4.87 |
| CS(=O)(=O)CCNCc1ccc(-c2ccc3ncnc(Nc4ccc(OCc5cccc(F)c5)c(Cl)c4)c3c2)o1 [Lapatinib] | -2.06 |
| CNC(=O)c1ccccc1Sc1ccc2c(/C=C/c3ccccn3)n[nH]c2c1 [Axitinib] | 3.98 |
| CC(C)C(=O)Nc1ccc([N+](=O)[O-])c(C(F)(F)F)c1 [Flutamide] | -12.4 |
| O=C(O[C@@H]1C[C@@H]2C[C@H]3C[C@H](C1)N2CC3=O)c1c[nH]c2ccccc12 [Dolasetron mesylate] | -2.11 |
